# Test results: the supplement of paper PMC6555819
# Assays:
# Assay in all cases: PBM binding z-score (relative to random genomic background probes); higher = stronger binding; sequences stand for … in GC…GCGATTGACAGCGTAGAATGAAGG
# [1] = system: FXR:RXRa (NR concentration 270 nM, RXRa partner concentration 90 nM)
# How it was run: (§1)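 Antibodies against each partner of ligand-free nuclear receptor dimers (one per run) detected binding on custom Agilent 4×180K protein-binding microarrays after 1 h incubation. The double-stranded probes had 34-nt variable regions carrying direct-repeat seeds, single-nucleotide variants, half-site ablations and random human genomic background sequences. Binding z-scores, from regression-normalized fluorescence, use the random background probes as reference.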
# [2] = system: LXRa:RXRa (NR concentration 270 nM, RXRa partner concentration 90 nM)
# How it was run: as §1
# [3] = system: LXRa homodimer (NR concentration 270 nM)
# How it was run: as §1
# [4] = system: LXRb:RXRa (NR concentration 270 nM, RXRa partner concentration 90 nM)
# How it was run: as §1
# [5] = system: LXRb homodimer (NR concentration 270 nM)
# How it was run: as §1
# [6] = system: PPARa:RXRa (NR concentration 270 nM, RXRa partner concentration 90 nM)
# How it was run: as §1
# [7] = system: PPARg:RXRa (NR concentration 180 nM, RXRa partner concentration 90 nM)
# How it was run: as §1
# [8] = system: PPARg:RXRa 270nM:90nM, anti-RXR (NR concentration 270 nM, RXRa partner concentration 90 nM)
# How it was run: as §1
# [9] = system: PPARg:RXRa 30nM:10nM, anti-RXR (NR concentration 30 nM, RXRa partner concentration 10 nM)
# How it was run: as §1
# [10] = system: PPARg:RXRa 90nM:30nM, anti-RXR (NR concentration 90 nM, RXRa partner concentration 30 nM)
# How it was run: as §1
# [11] = system: PPARg:RXRa DBDmut IVT, anti-RXR (DBD mutation: RXRa K156A/R161A, NR concentration 270 nM, RXRa partner concentration 90 nM)
# How it was run: as §1
# [12] = system: PPARg:RXRa IVT, anti-PPARg (NR concentration 270 nM, RXRa partner concentration 90 nM)
# How it was run: as §1
# [13] = system: PPARg DBDmut:RXRa IVT, anti-PPARg (DBD mutation: PPARg1 K132A/R137A, NR concentration 270 nM, RXRa partner concentration 90 nM)
# How it was run: as §1
# [14] = system: PPARg DBDmut IVT, anti-PPARg (DBD mutation: PPARg1 K132A/R137A, NR concentration 270 nM)
# How it was run: as §1
# [15] = system: PPARg homodimer (NR concentration 180 nM)
# How it was run: as §1
# [16] = system: PXR:RXRa (NR concentration 270 nM, RXRa partner concentration 90 nM)
# How it was run: as §1
# [17] = system: PXR homodimer (NR concentration 270 nM)
# How it was run: as §1
# [18] = system: RARa:RXR (NR concentration 270 nM, RXRa partner concentration 90 nM)
# How it was run: as §1
# [19] = system: RARa homodimer (NR concentration 270 nM)
# How it was run: as §1
# [20] = system: RARb:RXRa (NR concentration 270 nM, RXRa partner concentration 90 nM)
# How it was run: as §1
Sequence,PBM binding z-score [1],PBM binding z-score [2],PBM binding z-score [3],PBM binding z-score [4],PBM binding z-score [5],PBM binding z-score [6],PBM binding z-score [7],PBM binding z-score [8],PBM binding z-score [9],PBM binding z-score [10],PBM binding z-score [11],PBM binding z-score [12],PBM binding z-score [13],PBM binding z-score [14],PBM binding z-score [15],PBM binding z-score [16],PBM binding z-score [17],PBM binding z-score [18],PBM binding z-score [19],PBM binding z-score [20]
ACAGACAGGTGATGAAGGTAGCTCAGGCTATCAT,-0.0912,-0.299,-0.372,-0.485,-0.548,-0.377,0.539,-0.247,-0.307,0.0803,0.00476,-0.161,-0.42,-0.376,-1.11,-0.38,0.0281,-0.246,0.11,0.0595
CCTAGTTGGTCAGGAGGGCACACACCGGATATGA,0.184,0.335,0.0656,0.24,-0.0952,0.641,0.988,0.912,0.0866,0.594,0.374,1.62,-0.178,-0.301,1.22,0.369,0.17,0.233,0.714,1.71
CCTAGTTGGTCAGAAGGTCACACACCGGATATGA,3.53,3.45,1.87,3.36,1.07,4.17,2.81,4.25,1.8,3.82,1.63,2.85,1.32,0.414,4.39,3.98,1.29,4.56,3.08,3.85
CGAACTAGGTCATTGACAGGACAGTCAATAGTAA,4.28,3.15,0.489,2.19,0.17,4.74,7.38,6.08,3.32,5.75,7.74,8.19,3.76,2.34,1.94,1.66,0.135,2.34,0.378,3.51
CATACAGGGTCAGCTAGGCCTGAGTAGGGACGGC,4.59,2.64,-0.384,1.79,0.0921,4.12,3.11,2.94,0.751,1.89,1.1,2.26,0.675,-0.0533,1.27,1.8,-0.411,3.27,0.583,3.86
CCGACTGGGGCAAGGTTACCACAACGCACAGCCA,0.0767,0.351,-0.32,0.671,-1.11,1.98,2.91,3.54,1.2,2.55,3.33,3.56,0.0122,-0.719,-0.214,0.24,-0.209,0.76,0.366,1.61
TCATATAGGCAAAAGGTGAAAGTCGGTGTGGTAA,1.44,1.54,-0.253,1.6,-0.167,4.76,7.39,6.76,6.88,8.15,3.66,3.79,0.358,-0.517,1.39,1.27,0.0545,1.81,0.897,1.81
AATACAGGGTCATCGTAGGCCAGGGTACGCACAG,7.02,6.11,2.59,4.52,1.33,5.71,6.91,6.06,2.54,4.9,2.56,4.25,1.78,1.18,4.25,4.84,0.528,5.17,1.22,4.32
CCGACTGGGGCAAGGTTACCTTAACGCACAGCCA,0.184,0.54,-0.581,0.495,-1.66,1.97,2.58,3.54,0.821,3.07,3.34,3.76,-1.05,-0.772,0.376,0.303,-0.595,0.858,-0.882,1.63
TCTAGTTGGTCAATGGTCACACACTCGAAATGCG,0.812,0.861,0.28,0.966,0.461,1.74,2.89,4.7,4.08,4.79,2.15,2.54,0.677,1.19,1.32,0.698,-0.0663,0.893,0.846,1.62
TCAAATAGGTAAAAGGTGAAAGTCGGTGTGGTAA,2.23,1.93,0.419,2.06,-0.106,5.45,8.26,8.33,8.45,9.13,4.66,4.53,0.779,0.749,2.29,1.91,0.411,3.31,1.82,2.27
ACTTACGGGTCAACGAGGTTATTGCACGCGTATA,6.87,5.03,1.72,4.44,0.685,5.64,5.89,5.22,1.88,3.88,3.11,3.97,1.27,2.63,3.35,5.53,5.35,5.36,1.38,4.19
CCTACTGGGCCCTTCAGAGGTCATTGATCATATG,2.3,3.83,5.02,3.34,0.134,3.32,0.503,1.95,0.162,0.866,0.668,1.66,-0.729,-0.628,3.64,4.97,1.92,4.84,0.707,2.58
GGAACGAGGGCATTCGAGTTGATAGAATGGCGAT,1.44,1.37,-0.262,0.195,-0.719,1.27,0.965,0.758,0.0506,0.303,2.73,1.93,-0.165,-0.814,-0.265,3.87,1.31,0.709,-0.629,1.69
